Records with an inconclusive call do not appear. A number with no mark means an inactive call. Calls come from the whole dose curve; as a rule, active = well fitted inhibition curve with a large enough effect; inconclusive = small, poorly fitted or top-dose-only effect; inactive = no such curve, though single readings can be large or run the other way.
tested on: Zika virus NS2B-NS3 protease (linked construct); assay: Primary screen NINDS Rhodamine qHTS for Zika virus inhibitors (AID 1347160); conditions: purified NS2B-NS3 protease, Rhodamine110 substrate fluorescence; series mostly up to 57.1 µM; activity change, negative = inhibition: at the top concentration; note: nearly all actives have a fitted effect of over 55% in size
How it was run: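 Single-chain NS2B-NS3 protease, 25 nM, pH 8.0; compounds preincubated 15 min. Activity: Rhodamine110 release from 1.5 microM substrate over 15 min, room temperature, data fitted to 4-parameter Hill.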
% is set by controls: 0 for no effect and ±100 for the full control effect.

Row | Compound | activity change, negative = inhibition
1 | N#Cc1ccnc(N2C(=O)CC[C@H]2C(=O)N(c2cncc(F)c2)[C@H](C(=O)NC2CC(F)(F)C2)c2ccccc2Cl)c1 | -23.6%
2 | C=C1CCC(OC(C)=O)C2(C)CC3(O)OC(=O)C(C)=C3CC12 (stereo not drawn) | 16.8%
3 | COc1cc2c(Nc3ccc(Cl)c(Cl)c3F)ncnc2cc1OCC1C[C@@H]2CN(C)C[C@@H]2C1 (stereo partly drawn) | 230%
4 | COc1ccc(C)c2sc(NC(=O)c3ccncc3)nc12 | 16.4%
5 | COc1c(OC2OC(CO)C(O)C(O)C2O)ccc(O)c1C(=O)OCc1ccccc1O[C@@H]1O[C@H](CO)[C@@H](O)[C@H](O)[C@H]1O (stereo partly drawn) | 12.1% [at 15.1 µM]
6 | C[C@@H]1O[C@@H](O[C@H]2[C@H](OC(=O)[C@]34CCC(C)(C)C[C@H]3C3=CCC5[C@@]6(C)C[C@H](O)[C@H](O[C@@H]7O[C@H](CO[C@@H]8OC[C@H](O)[C@H](O)[C@H]8O)[C@@H](O)[C@H](O)[C@H]7O)C(C)(C)C6CC[C@@]5(C)[C@]3(C)C[C@H]4O)OC[C@@H](O)[C@@H]2O)[C@H](O)[C@H](O[C@@H]2OC[C@](O)(CO)[C@H]2O)[C@H]1O[C@@H]1OC[C@H](O)[C@H](O[C@@H]2OC[C@@H](O)[C@H](O)[C@H]2O)[C@H]1O (stereo partly drawn) | 22.5% [at 10.7 µM]
7 | CCOC(=O)[C@H](CCc1ccccc1)N[C@@H](C)C(=O)N1C2CCCCC2C[C@H]1C(=O)O (stereo partly drawn) | 34%
8 | CC(=O)O[C@@H]1C[C@@]23C[C@@]24CC[C@H](OC2OC[C@@H](O)[C@H](O)[C@H]2O)C(C)(C)[C@@H]4CC[C@H]3[C@]2(C)CC3OC4(C[C@@H](C)C3[C@@]12C)OCC1(C)OC14 (stereo partly drawn) | -22% [at 15.1 µM]
